Among the data in PubChem BioAssay (NCATS) are Potency and outcome values, retold here.

Structures are written as SMILES. Inconclusive results are not listed. Entries that show only a call come without a potency. Activity calls are given as the source filed them. Calls come from the whole dose curve; as a rule, active = well fitted inhibition curve with a large enough effect; inconclusive = small, poorly fitted or top-dose-only effect; inactive = flat fitted curve, though single readings scatter.
Potency is the fitted concentration of half-maximal effect.

This assay is described as follows: P-glycoprotein substrates identified in KB-8-5-11 adenocarcinoma cell line, qHTS therapeutic library screen (AID 1346987). Note: nearly all actives have a fitted effect of over 65% in size. The conditions noted are these: KB-8-5-11 (P-gp overexpressing) viability, CellTiter-Glo, 72 h; series mostly up to 44.5 µM. The essentials:
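KB-8-5-11: colchicine-selected sub-line of KB-3-1 over-expressing P-gp; assay medium lacked colchicine. 72 h drug exposure at 37 degree C, CellTiter-Glo.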
In general terms: qHTS replaces the single test concentration by a dilution series.
Take `CC1CCC(=O)CC(SCC(O)C(=O)O)CCC(=O)O1` (configuration not stated): the Potency result was “inactive”. Turning to `C/C(=C\CO[C@@H]1O[C@H](CO[C@H]2OC[C@](O)(CO)[C@H]2O)[C@@H](O)[C@H](O)[C@H]1O)C(C)(C)O`, the Potency entry was “inactive”. Still for that read-out and setting: as for `CC[C@@H](C)[C@@H]1OC2(C=C[C@H]1C)C[C@@H]1C[C@H](C/C=C(\C)[C@H](O[C@H]3C[C@H](OC)[C@H](O[C@H]4C[C@H](OC)[C@H](NC(C)=O)[C@H](C)O4)[C@H](C)O3)[C@H](C)/C=C/C=C3\CO[C@H]4[C@H](O)C(C)=C[C@@H](C(=O)O1)[C@@]34O)O2` (some centres not stated), the figure is 10.1 µM (active). On the same count and under the same terms, as for `C=C(CCC1C(C)(O)CCC2C(C)(C)C(O)CCC12C)C(O)CO` (configuration not stated), the entry is “inactive”.

Regarding `COC1C=C(C)C(O)(CO)C2(C)CCCC(C)(C)C12` (configuration not stated), the Potency entry was “inactive”. Same read-out and setting: in the case of `COc1ccc2cc(-c3cc(-c4cc(Cl)cc(Cl)c4)nn3C(C)c3ccc(C(=O)NCCC(=O)O)cc3)ccc2c1` (configuration not stated) it was “inactive”; in that of `O=C(NC1CCN(CCCCC2(C(=O)NCC(F)(F)F)c3ccccc3-c3ccccc32)CC1)c1ccccc1-c1ccc(C(F)(F)F)cc1`, 20.6 µM (active). Consider `CC(=O)O[C@@H]1[C@H](O[C@@H]2O[C@@H](CO)[C@H](O)[C@H]2O)[C@@H](O[C@@H]2O[C@@H](C)[C@H](O[C@@H]3OC[C@@H](O)[C@H](O)[C@H]3O)[C@@H](O)[C@H]2O)[C@H](OC(=O)[C@]23CCC(C)(C)C[C@H]2C2=CCC4[C@@]5(C)CC[C@H](O[C@@H]6O[C@H](C(=O)O)[C@@H](O)[C@H](O)[C@H]6O[C@@H]6O[C@H](CO)[C@H](O)[C@H](O)[C@H]6O)[C@@](C)(C=O)C5CC[C@@]4(C)[C@]2(C)C[C@H]3O)O[C@@H]1C` (some centres not stated), for which the outcome was “inactive [at 9.29 µM]”.

For `COC1=C(C(=O)O)N2C(=O)[C@@H](NC(=O)[C@H](N)C3=CCC=CC3)[C@H]2SC1`, the Potency result is “inactive”. For the compound `CO/N=C(\C(=O)N[C@@H]1C(=O)N2C(C(=O)OCOC(=O)C(C)(C)C)=C(/C=C\c3scnc3C)CS[C@H]12)c1csc(N)n1`, the Potency entry was “inactive”. Regarding `CN[C@@H]1CCc2[nH]c3ccc(C(N)=O)cc3c2C1`, the Potency entry is “inactive”. The same measure, in the same setting: as for `COc1ccc(CNc2nc(N(CCO)CCO)nc3c2ncn3C(C)C)cc1`, the figure is 5.8 µM (active); as for `COCC(c1ccc(C(F)(F)F)cc1)N1CCN(C2(C)CCN(C(=O)c3c(C)ncnc3C)CC2)CC1C` (configuration not stated), “inactive”; as for `C1=Cc2ccccc2C(=C2CCN(CCCCc3nn[nH]n3)CC2)c2ccccc21`, “inactive”. Consider `CSCC[C@H](NC(=O)[C@H](Cc1ccc(OS(=O)(=O)O)cc1)NC(=O)[C@@H](N)CC(=O)O)C(=O)NCC(=O)N[C@@H](Cc1c[nH]c2ccccc12)C(=O)N[C@@H](CCSC)C(=O)N[C@@H](CC(=O)O)C(=O)N[C@@H](Cc1ccccc1)C(N)=O`, for which the Potency result is “inactive”.

In the case of `CC1CCC/C=C/C(=O)c2c(O)cc(O)cc2CC(=O)O1` (configuration not stated), the Potency is 5.8 µM (active). The same measure, in the same setting: in the case of `COc1ccc(NC(=O)c2ccc(C(=N)N(C)C)cc2)c(C(=O)Nc2ccc(Cl)cn2)c1` it was “inactive”; in that of `C=CS(=O)(=O)O`, “inactive”; in that of `O=C(c1c(F)ccc(NS(=O)(=O)N2CC[C@@H](F)C2)c1F)c1c[nH]c2ncc(-c3cnc(C4CC4)nc3)cc12`, “inactive”.

For the compound `CC[C@H](C)/C=C(C)/C=C/C1=CC2=C(Cl)C(=O)[C@](C)(O)[C@H](OC(C)=O)[C@H]2CO1`, the Potency result is “inactive”. Take `CN(C)CCOC(C)(c1ccccc1)c1ccc(Cl)cc1` (configuration not stated): the Potency is 16.4 µM (active). On the same count and under the same terms, as for `COc1ccc(C2(N(C)C(=O)c3ccc(NC(=O)c4ccco4)cc3)CCOCC2)cc1`, the entry is “inactive”. In the case of `CC1(C)OC[C@H](NC(=O)Nc2ccc(Br)cc2Br)[C@H](c2ccccc2)O1`, the Potency entry is “inactive”. Same read-out and setting: in the case of `CN(C)C(=O)Nc1cccc(-c2ccc(N(C)C)cc2)c1` it was “inactive”; in that of `COc1c(C(O)CC(C)C)ccc2c1C(=O)OCc1cc(C)cc(O)c1O2` (configuration not stated), “inactive”; in that of `Cc1[nH]c2ccccc2c1CCNCc1ccc(/C=C/C(=O)NO)cc1`, 0.366 µM (active). As to `CC(=O)O[C@@H]1C[C@@]2(C)C(CC[C@]3(C)C2CC=C2C4CC(C)(C)CC[C@]4(C(=O)O)CC[C@]23C)C(C)(C)[C@H]1O` (some centres not stated), the Potency entry is “inactive”.

`NC(=O)C[C@@H](N)C(=O)O`: the Potency entry was “inactive”.

Turning to `O=P(O)(O)OC(CO)CO`, the Potency entry is “inactive”. On the same count and under the same terms, as for `O=C(Nc1ccnc(NC(=O)C2CC2)c1)c1c(Cl)cccc1Cl`, the figure is 8.2 µM (active).

Consider `COc1cc(NC(=O)c2cccc(-n3cc(NC(=O)Nc4cccc(C)c4)cn3)c2)cc(OC)c1OC`, for which the Potency entry was “inactive”. As for `CCCC1([C@H](O)C/C=C/[C@H]2[C@H](O)CC(=O)[C@@H]2CCCCCCC(=O)OC)CCC1`, the Potency entry was “inactive”.
